Laboratory results: PubChem BioAssay (NCI)
The panel holds about 83,000 compounds, 20% with a hit somewhere; the sample as a whole holds those more often.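 Treatment: one concentration, 48 hours, 96-well format. Scoring: percent growth, with anything below 10 considered active.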 A number with no mark means an inactive call. Active and inactive are the calls of the source.

Tests used:
Assay in all cases: NCI-60 one-dose screen, 48 h (100 = growth as untreated, 0 = no growth, -100 = all killed)
[1] = test system: NCI-H23 lung; settings: 10 µM unless noted
[2] = test system: NCI-H226 lung; settings: 10 µM unless noted
[3] = test system: NCI-H322M lung; settings: 10 µM unless noted
[4] = test system: HOP-62 NSCLC; settings: 10 µM unless noted
[5] = test system: HOP-92 NSCLC; settings: 10 µM
[6] = test system: NCI-H522 lung; settings: 10 µM
[7] = test system: A549/ATCC NSCLC; settings: 10 µM unless noted
[8] = test system: 786-0 renal; settings: 10 µM unless noted
[9] = test system: NCI-H460 lung; settings: 10 µM unless noted
[10] = test system: COLO 205 colon; settings: 10 µM unless noted

COc1cc2c(c(OC)c1OC)C(=O)CC(c1cccc(C(=O)Nc3cccc(Br)c3)c1)O2 (configuration not stated)
growth [1]: 97% | growth [2]: 85.1% | growth [3]: 81.5% | growth [4]: 86% | growth [5]: 55.3% | growth [6]: 51.7% | growth [7]: 77.9% | growth [8]: 84%

O=C(c1ccccc1)c1ccccc1-c1ccccc1
growth [1]: 46.2% | growth [2]: 71.8% | growth [3]: 65.6% | growth [4]: 32.5% | growth [9]: 15.1% | growth [7]: 38.3% | growth [8]: 37.8% | growth [10]: 22.6%

COc1cc(C(=O)Nc2ccc(N(C)C)cc2)cc(OC)c1OC
growth [1]: 95.4% | growth [2]: 91% | growth [3]: 93.4% | growth [4]: 94.2% | growth [9]: 99.8% | growth [8]: 96.4% | growth [10]: 100%

COc1cc(OC)c(/C=C/c2ccc3ccccc3[n+]2C)c(OC)c1
growth [1]: 1.71% (active) | growth [2]: 26.2% | growth [3]: 17.7% | growth [4]: 28.4% | growth [9]: 1.55% (active) | growth [8]: 18.5% | growth [10]: -51.5% (active)

CC(C)C(=O)c1ccc(Cl)s1
growth [1]: 103% | growth [2]: 93.2% | growth [3]: 91.5% | growth [4]: 98.1% | growth [9]: 105% | growth [8]: 102% | growth [10]: 109%

Cc1cc2cn3c4ccc(O)cc4nc(N)c3c2cc1C
growth [1]: 26.8% | growth [2]: 45.9% | growth [3]: 7.56% (active) | growth [4]: 13.6% | growth [9]: -36.1% (active) | growth [7]: 8.84% (active) | growth [8]: 13.5% | growth [10]: -56.4% (active)

O=C(C(=O)N1CCOCC1)c1ccc(O[C@H]2O[C@H](CO)[C@@H](O)[C@H](O)[C@@H]2O)cc1
growth [1]: 99.9% | growth [2]: 95.8% | growth [3]: 91.7% | growth [4]: 111% | growth [5]: 102% | growth [6]: 93.9% | growth [7]: 106% | growth [8]: 97.1% | growth [10]: 119%

CCCCCCCCCc1cc[n+](CC(=O)c2ccc([N+](=O)[O-])cc2)cc1
growth [1]: 14.2% | growth [2]: 31.8% | growth [3]: 71.6% | growth [4]: 27.2% | growth [5]: -45.2% (active) | growth [6]: -12.9% (active) | growth [7]: -23.7% (active) | growth [8]: 31.9% | growth [10]: -76.9% (active)

CCCNC(=O)Oc1ccc(/C(=C(/C)Cc2ccc(OC)cc2)c2ccc(OCCN3CCCC3)cc2)cc1
growth [1]: 84.1% | growth [2]: 90.7% | growth [3]: 86.5% | growth [4]: 76.8% | growth [5]: 52.1% | growth [6]: 71.8% | growth [7]: 71.8% | growth [8]: 70.7% | growth [10]: 10.1%

Cc1ncc(C(=O)Nc2ccc(CN3CCN(C)CC3)c(C(F)(F)F)c2)cc1C#Cc1c(N)ncc2ccccc12
growth [1]: -73.1% (active) | growth [2]: -79.1% (active) | growth [3]: -99% (active) | growth [4]: -97.2% (active) | growth [5]: -37.9% (active) | growth [6]: -85.7% (active) | growth [7]: -96.6% (active) | growth [8]: -91.8% (active)

CN1CCN(Cc2ccc(NC(=O)c3ccc(C#Cc4c(N)ncc5ccc(F)cc45)cc3)cc2C(F)(F)F)CC1
growth [1]: -80.4% (active) | growth [2]: 55.1% | growth [3]: -49% (active) | growth [4]: -39.2% (active) | growth [5]: -2% (active) | growth [6]: -85.2% (active) | growth [7]: -49.1% (active) | growth [8]: -56.6% (active)

COc1cccc(CNC(=O)c2cccc(C3CC(=O)c4c(cc(OC)c(OC)c4OC)O3)c2)c1 (configuration not stated)
growth [1]: 99.1% | growth [2]: 78.2% | growth [3]: 86.6% | growth [4]: 66.7% | growth [5]: 19.8% | growth [6]: 24.9% | growth [7]: 80.8% | growth [8]: 24.8%

O=C1c2cc([N+](=O)[O-])ccc2-c2cc(Cl)c(NC(=O)C(F)(F)F)cc21
growth [1]: 95.3% | growth [2]: 101% | growth [3]: 103% | growth [4]: 106% | growth [5]: 99.4% | growth [6]: 113% | growth [7]: 108% | growth [8]: 108% | growth [10]: 95.9%

COc1ccc2cc(C(C)C(=O)Nc3ccc(S(=O)(=O)Nc4cc(C)on4)cc3)ccc2c1 (configuration not stated)
growth [1]: 101% | growth [2]: 106% | growth [3]: 108% | growth [4]: 88.5% | growth [5]: 102% | growth [6]: 89.7% | growth [7]: 86.2% | growth [8]: 102% | growth [10]: 115%

CCCCN(CCCC)CCCNc1c2c(nc3ccc(Cl)cc13)CCCC2
growth [1]: 82% | growth [2]: 100% | growth [3]: 95.4% | growth [4]: 86.6% | growth [5]: 73.5% | growth [6]: 80.1% | growth [7]: 94.6% | growth [8]: -69.6% (active) | growth [10]: 77.4%

N/C(=N\O)c1ccncc1
growth [1]: 95.6% | growth [2]: 117% | growth [3]: 101% | growth [4]: 93.6% | growth [5]: 107% | growth [6]: 93.4% | growth [7]: 102% | growth [8]: 100%

C/C=C(/C)C(=O)OC1C=C(CO)C(=O)C(OC(=O)C(C)(O)C(C)Cl)C1C(C)C (configuration not stated)
growth [1]: -50.1% (active) | growth [2]: -19.4% (active) | growth [3]: -10.6% (active) | growth [4]: -1.29% (active) | growth [5]: -50.2% (active) | growth [6]: -34.4% (active) | growth [7]: -18% (active) | growth [8]: -72.1% (active)

O=C1C(Cl)=C(Nc2ccc(Nc3ccccc3)c(NC3=C(Cl)C(=O)c4ccccc4C3=O)c2)C(=O)c2ccccc21
growth [1]: 88.4% | growth [2]: 98.8% | growth [3]: 57.3% | growth [4]: 59.8% | growth [5]: 45.3% | growth [6]: 14.9% | growth [7]: 92.7% | growth [8]: 78.3% | growth [10]: -15.6% (active)

COc1ccccc1C(=O)Nc1cccc(-c2cc(=O)c3c(OC)c(OC)c(OC)cc3o2)c1
growth [1]: 62.4% | growth [2]: 58.4% | growth [3]: 43.6% | growth [4]: 57.8% | growth [5]: -0.39% (active) | growth [6]: 44.3% | growth [7]: 48.2% | growth [8]: 45.3%

CC(C)(C)OC(=O)N1C/C(=C\c2ccccc2)C(=O)/C(=C/c2ccccc2)C1
growth [1]: 103% | growth [2]: 81.6% | growth [3]: 92.6% | growth [4]: 96.4% | growth [5]: 69.4% | growth [6]: 72% | growth [7]: 92.7% | growth [8]: 81.6%

CCCCCCNC(=O)Oc1ccc(/C(=C(/C)Cc2ccc(OC)cc2)c2ccc(OCCN3CCCCC3)cc2)cc1
growth [1]: 90.9% | growth [2]: 92% | growth [3]: 89.5% | growth [4]: 91.2% | growth [5]: 60.5% | growth [6]: 85.6% | growth [7]: 77.6% | growth [8]: 78.5% | growth [10]: 79.4%

CCCCCCNc1nc(N2CCOCC2)c2[nH]c(NCCCCCC)nc2n1
growth [1]: -94.5% (active) | growth [2]: -82.9% (active) | growth [3]: -46.7% (active) | growth [4]: -95.9% (active) | growth [5]: -77.7% (active) | growth [6]: -79.8% (active) | growth [7]: -90.1% (active) | growth [8]: -100% (active) | growth [10]: -64.8% (active)

CC([C@H]1CC=C2C3CCC4=C[C@@H](N(C)C)CC[C@]4(C)C3CC[C@@]21C)N(C)C (some centres not stated)
growth [1]: 51.9% | growth [2]: 47.9% | growth [3]: 83.3% | growth [4]: -19.4% (active) | growth [5]: 70.2% | growth [6]: 98.2% | growth [7]: 72% | growth [8]: -5.65% (active) | growth [10]: -65.1% (active)

COc1ccc2c(N)ncc(C#Cc3cc(C(=O)Nc4ccc(CN5CCN(C)CC5)c(C(F)(F)F)c4)cnc3C)c2c1
growth [1]: -30.3% (active) | growth [2]: 55% | growth [3]: 31.6% | growth [4]: 45.3% | growth [5]: 1.06% (active) | growth [6]: -38.3% (active) | growth [7]: -68.6% (active) | growth [8]: -55.6% (active)

C[C@]12C=CC(=O)C=C1[C@@H](F)C[C@@H]1[C@@H]2[C@@H](O)C[C@@]2(C)[C@H]1CC[C@]2(O)C(=O)CO
growth [1]: 106% | growth [2]: 90.6% | growth [3]: 113% | growth [4]: 104% | growth [5]: 57.5% | growth [6]: 118% | growth [7]: 63.5% | growth [8]: 108% | growth [10]: 106%

Cc1ccc(NCc2cn(-c3ccc(C(=O)O)cc3)nc2-c2ccc(C(=O)O)cc2)cc1
growth [1]: 92.2% | growth [2]: 107% | growth [3]: 99.7% | growth [4]: 100% | growth [5]: 107% | growth [6]: 86.2% | growth [7]: 94.9% | growth [8]: 103% | growth [10]: 104%

Cc1cc(CSc2ccc(Cl)cc2)ccc1N
growth [1]: 99.2% | growth [2]: 82.9% | growth [3]: 98.2% | growth [4]: 110% | growth [5]: 85.2% | growth [6]: 81.5% | growth [7]: 60.3% | growth [8]: 69.8% | growth [10]: 107%

Oc1ccc([S+](c2ccc(O)cc2)c2ccc(O)cc2)cc1
growth [1]: 106% | growth [2]: 88.3% | growth [3]: 95.3% | growth [4]: 94.3% | growth [5]: 92.2% | growth [6]: 112% | growth [7]: 98.7% | growth [8]: 106% | growth [10]: 102%

CC(C)CSc1nc(-c2ccc(F)cc2)c(C#N)c(N2CCCCC2)n1
growth [1]: 83.7% | growth [2]: 90.5% | growth [3]: 94% | growth [4]: 110% | growth [5]: 97.5% | growth [6]: 82.6% | growth [7]: 86.6% | growth [8]: 90.8% | growth [10]: 96.2%

Cc1ccc(C(=O)Nc2ccc(CN3CCN(C)CC3)c(C(F)(F)F)c2)cc1C#Cc1cncc2ncccc12
growth [1]: -84.3% (active) | growth [2]: 5.51% (active) | growth [3]: -95.8% (active) | growth [4]: -11.7% (active) | growth [5]: -30.7% (active) | growth [6]: 2.81% (active) | growth [7]: -82.1% (active) | growth [8]: -70.5% (active)
